According to PubChem BioAssay AID2265 (National Center for Advancing Translational Sciences (NCATS), 2010):
The list shows a part of the results. Inconclusive results are not listed. Calls of active or inactive are those of the source. The call rests on the fitted dose curve; in most records, active means well fitted inhibition curve with a large enough effect; inconclusive means small, poorly fitted or top-dose-only effect; inactive means flat fitted curve, though single readings scatter.

Each compound was assayed against Luciferin 4-monooxygenase (Photuris pensylvanica) (UniProt Q27757) (assay: Secondary assay for Inhibitors of Human Pyruvate Kinase M2 isoform: FLuc Counterscreen). Details: Kinase-Glo firefly luciferase, luminescence, 8 min; series mostly up to 57.5 µM.
Protocol: NIH Chemical Genomics Center [NCGC] Matthew G. Vander Heiden, M.D., Ph.D. [Harvard Medical School, 77 Avenue Louis Pasteur, Boston, MA 02115] MLPCN Grant: 1 R03 MH085679-01 NCGC Assay Overview: Luciferase (Kinase-Glo, Promega Corporation) was assayed for its ability to generate light using ATP and luciferin as substrates. The ATP concentration in the assay (10 uM) was within the linear range of enzyme activity for the assay conditions used. This assay was used as an counter screen for human pyruvate kinase M2 isoform.
NCGC Assay Protocol Summary: Four uL of substrate mix (final concentration, 50 mM imidazole pH 7.2, 50 mM KCl, 7 mM MgCl2, 10 uM ATP, 0.01% Tween 20, 0.05% BSA) was dispensed into white 1536 well plates. Twenty-three nL of compound was delivered by a pin tool and 2 uL of luciferase detection mix (Kinase-Glo, Promega)) was added. Following 8-minute incubation at ambient temperature, luminescence was measured by a ViewLux (Perkin Elmer) at 5 seconds exposure/plate.

Row | Compound | outcome
1 | Cc1ccc(Nc2c(-c3ccc(C)s3)nc3ccccn23)cc1 | inactive
2 | Cc1ccc(-c2nc3ccccn3c2Nc2ccc(F)cc2)o1 | inactive
